Experimental data as given in PubChem BioAssay AID1671194 (National Center for Advancing Translational Sciences (NCATS), 2021).
Out of some 140,000 compounds screened, about 240 (0.17%) were called active. Not shown: some 9% with an inconclusive outcome. Calls come from the whole dose curve; as a rule, active = well fitted inhibition curve with a large enough effect; inconclusive = small, poorly fitted or top-dose-only effect; inactive = no such curve, though single readings can be large or run the other way. The entries come from a sample that favours actives as a whole.

Test: Primary qHTS assay for inhibitors of alpha-synuclein gene (SNCA) expression; note: nearly all actives have a fitted effect of over 45% in size
Conditions: HEK-293 SNCA-luciferase knock-in, luminescence, 24 h; series mostly up to 57.2 µM; activity change, negative = inhibition: at the top concentration
Excerpt: Assay Submitter (PI): Daniel R. Scoles Ph.D.
Department of Neurology, University of Utah, Salt Lake City, Utah
Accumulation of alpha-synuclein is a main underlying pathological feature of Parkinson's disease (PD) and alpha-synucleinopathies, for which lowering expression of the alpha-synuclein gene (SNCA) is a potential therapeutic avenue. Using a cell-based luciferase reporter of SNCA expression we performed a quantitative high throughput screen (qHTS) of 155,885 compounds in dose response. The screening assay was generated using genome editing to insert the luciferase gene downstream and in frame of the SNCA gene in HEK-293 cells (1). A viability counterscreen using GF-AFC was used to eliminate cytotoxic and false positive compounds. After in silico analysis (clustering, removal of frequent hitter nuisance chemotypes), inhibitor compounds from the primary screen were selected for follow up and re-tested at 11-doses in the SNCA-luc cells (luciferase and GF-AFC confirmation), and in CMV-luc expressing cell line to flag general transcriptional repressors.
Described herein are the results of the primary screen for SNCA inhibitors; decrease in luciferase signal (inhibition of the SNCA gene expression) is the desired output for this assay.
1. Dansithong, W., Paul, S., Scoles, D. R., Pulst, S. M., and Huynh, D. P. (2015) Generation of SNCA Cell Models Using Zinc Finger Nuclease (ZFN) Technology for Efficient High-Throughput Drug Screening. PLoS ONE 10, e0136930.
SEQUENCE No. (e.g., 1, 2, 3, etc.); […] (e.g., Cells, Incubation, Reagent, etc.); VALUE; DESCRIPTION
1; Cells; 4 uL; Dispense 1500 HEK-293-SNCA-luc cells/well into Greiner 1536-well white / solid bottom tissue culture treated plate. The plate was covered with metal lids with gas-exchange holes.
2; Incubate; 24 hours; Incubate at 37C, 5% CO2, 95% RH.
3; Compounds; 23 nL; Compounds and controls were transferred via a Kalypsys Pin Tool (Wako USA) equipped with a 1536-slotted pin array. The plate was covered with metal lids with gas-exchange holes.
4; Incubate; 24 hours; Incubate at 37C, 5% CO2, 95% RH.
5; Dispense; 1 uL; Dispense Gly-Phe-7-amino-4-trifluoromethylcoumarin (GF-AFC, prepared at 125 uM in PBS) was added. The plate was covered with metal lids with gas-exchange holes.
6; Incubate; 30 min; Incubate at 37C, 5% CO2.
7; Detector; Fluorescence; Measure fluorescence with ViewLux microplate reader (PerkinElmer) equipped with 405/10 excitation and 540/25 emission filters.
8; Dispense; 3 uL; Dispense ONE-Glo ([…]) lucifase detection reagent was added to each well. Plates were covered with metal lids with gas-exchange holes.
9; Incubate; 15 min; Incubate at room temperature.
10; Detector; Luminescence; Measure luminescence with ViewLux microplate reader (PerkinElmer) equipped with clear filters.
NOTES (numbers refer to sequence above)
1; HEK-293-SNCA-luc were cultured and suspended in phenol-red free DMEM (4.5 g/L glucose, 25 mM HEPES, cat #21063 (Thermo)).
3; Compounds were added to the assay plate in an 11-point intra plate dose response, 1:3 titration in DMSO with a final concentration range of […]. Vehicle-only plates, with DMSO being pin-transferred to every well, were inserted at the beginning of screening runs to confirm expected assay performance. Activity was normalized to wells containing medium only (-100% activity, full inhibition) and SNCA-luc cells treated with DMSO vehicle control (0% activity), contained on the same plate as test samples.
10; Signals were analyzed, and dose-response curves were fit using the Hill equation. Compounds in curve classes -1.1, -1.2, -2.1, -2.2 in the SNCA-luc assay were considered active. Compounds were eliminated from further consideration if also active (curve class -1.1, -1.2, -1.3, -1.4, -2.1, -2.2, -2.3, -2.4) in the GF-AFC cytotoxicity assay.
Potency is the fitted concentration of half-maximal effect.

Activity change, negative = inhibition, inactive:
O=C(c1n[nH]c2c1CCCC2)N1CCC2(CC1)NC(=O)N(c1ccc(F)cc1)N2 0.129%, CCN(CC)CCNC(=O)C1N(C(C)C)C(=O)C12CCCC2 (centres undefined) 5.62%, Cc1ccccc1CN1Cc2nc(NCc3ccncc3)ccc2OCC1=O -14% [at 87.6 µM], COc1cccc(CNC(=O)N2CCCC3(C2)Nc2cccnc2NC3=NC2CCCC2)c1 (centres undefined) -21.6%, COc1ccc(-c2ncc3c(n2)OCCN(CC2CC2)C3=O)cc1 -22.4% [at 87.6 µM], COc1ccc(C(=O)N2CCCC2C(=O)N2CCCC2c2nc3ccncc3[nH]2)cc1 (centres undefined) -1.63%, O=C(NCC1Cn2cccc2CN1Cc1ccccc1)c1ccco1 (centres undefined) 43.1%, NCc1ccccc1-c1cccc(O)c1 -17.9% [at 87.6 µM], O=[S+]([O-])(c1ccccc1)N1CC2(CCCCN2Cc2cccnc2)Cc2ccccc21 (centres undefined) -16%, Cc1cn2nc(C(=O)Nc3ccc(F)cc3C)cc2c(N(C)Cc2ccccc2)n1 15.7%, COc1ccc(-c2cc3nc4c(c(=O)n3[nH]2)CCN(C(=O)c2ccccc2C)C4)cc1 -10.8%, O=C(CCn1ccn2nc3c(c2c1=O)CCCC3)Nc1ccc(Cl)c(C(F)(F)F)c1 3.6%, O=C(O)CCC(=O)N1Cc2ccccc2CC2(CCN(Cc3ccc(O)cc3)C2)C1 (centres undefined) 37.4%, Cc1cc(C)cc(-n2ccnc2SCC(=O)Nc2nc3ccccc3s2)c1 8.94%, CC(C)NC(=O)C1CCC(Cn2c(=O)c3sccc3n(Cc3ccc(F)cc3)c2=O)CC1 (centres undefined) -16.7%, COC(=O)c1cccc(NC(=O)N2CCc3c(nc4cc(-c5ccccc5)[nH]n4c3=O)C2)c1 37.1%, CCN1C(=O)C2CC3(CCN(C(=O)c4nccn4C)CC3)CN2C1=O (centres undefined) -0.179%, CN1CCN(C[C@@H]2CN(C(=O)CCc3c[nH]c4ccccc34)C[C@@H]2CO)CC1 1.82%, CCn1ccc(C(=O)N2CCC(C3CCN(C(C)=O)CC3)C2)n1 (centres undefined) 4.71%, O=S(=O)(c1ccccc1)N1CCC(CCOc2ccccc2)C1 (centres undefined) -20.6%, Cc1cccc(Cc2c(C)nc3nc(SCc4ccccc4Cl)nn3c2C)c1 12.7%, COC[C@H]1CCCN1C(=O)C[C@@H]1C[C@H]2O[C@H](CNC(=O)N[C@@H](C)c3ccccc3)[C@@H](O)[C@H]2O1 3.35%, COc1ccc(NC(=O)c2c(C)oc3ccn(Cc4ccc(F)cc4)c(=O)c23)c(OC)c1 1.86%, COc1ccccc1-n1c(=O)c(C(=O)N2CCN(C(=O)Cc3ccc(F)cc3)CC2)nc2cccnc21 4.21%, COc1cccc(-c2cccc(C(=O)N3CCCC3C(=O)NCc3ccccc3Cl)c2)c1 (centres undefined) 0.109%, O=C(c1ccccc1C1CCNC1)N1CCN(C/C=C/c2ccccc2)CC1 (centres undefined) -3.29%, COc1ccc(OCC2CCN(CC3(O)CCCNC3)CC2)cc1 (centres undefined) 84.6%, CN1C(=O)[C@@H]2C[C@@H](O)CN2C2(CN(Cc3ccoc3)C2)C1=O 20.6% [at 87.6 µM], CCOC(=O)C1(Cc2ccc(F)cc2F)CCCN(Cc2cccc(OC)c2O)C1 (centres undefined) -6.47%, O=C(Nc1ccc([C@H]2OCC(=O)N(Cc3ccc(F)cc3)[C@@H]2CO)cc1)c1cccnc1 -11%, O=C1NCCCCCCN(Cc2ccncc2)[C@@H]2CN(CC3CC3)CC[C@@H]12 -21.1%, Cc1ccc2c(C(=O)N3CCCC(C#N)C3)cc(-c3cnn(C(C)C)c3)nc2c1 (centres undefined) 3.68%, CCOc1cccc(CN2CCC3(CC2)CN(C)CC3COC)c1 (centres undefined) 8.9%, Cc1ccc(C(=O)N2CCCN(C(=O)C3CC3)c3ccccc32)cc1F -19.9%, CCc1cccc2c(C(CC(=O)NC(C)CC)c3cccc(OC)c3)c[nH]c12 (centres undefined) -2.41%, O=C(Cc1c[nH]c2ncc(-c3ccccc3F)cc12)N1CCOCC1 -19.1% [at 87.6 µM], N#Cc1ccc(CN2CCN(c3nccc(Cl)n3)C(=O)C2)cc1 -0.594% [at 87.6 µM], Cc1ccc(S(=O)(=O)N2CCC3(CC2)C(=O)N(CC(=O)NC(C)C)CN3c2ccccc2)cc1 -12.8%, COc1ccc(Cc2nnc3ccc(C(=O)NCCc4ccc(F)cc4)cn23)cc1 15%, COCc1nnc(NC(=O)C2c3ccccc3C(=O)N(C3CCCC3)C23CCCC3)s1 (centres undefined) -14.1%, COCCNC(=O)[C@@H]1C[C@H](Oc2cccnc2)CN1C(=O)C1CC=CC1 9.07%, Cc1ccc(CN2CCOc3cc([S+](=O)([O-])N(C)C)ccc3C2)c(F)c1 -6.31% [at 87.6 µM], COc1cccc([S+](=O)([O-])N2CCC3(CC(c4cccnc4)=NO3)C2)c1 (centres undefined) 8.12%, Cc1ccccc1C(=O)N1CCC2(CC1)CCN(Cc1cccs1)c1ccccc1O2 20%, O=C(CSc1nccn1-c1ccc(F)cc1)Nc1cccc2ccccc12 -16.9%, Cc1cccc(C(=O)N2CCC3(CC2)CC(CC(=O)NCc2ccncc2)CCO3)c1 (centres undefined) -5.21%

Potency, active:
COc1cccc(NC(=O)Nc2ccc3c(c2)N(C)C(=O)c2ccccc2S3)c1 20 µM, Cc1cccc(-n2ccnc2SCC(=O)Nc2cccc3ccccc23)c1C 20 µM, CCOc1ccc(N(Cc2ccccc2)C(=O)c2nc(S(C)(=O)=O)ncc2Cl)cc1 6.31 µM
